# Screen size: about 310,000 compounds; about 14,000 (4.5%) showed an effect of 50% or more. Effects have a minus sign here. This is one part of a sample in which strong results are shown more often than they occur.
# Target: human ether-à-go-go-related gene (hERG) potassium channel (human, UniProt Q12809)
# Test: primary screen, population patch clamp on CHO cells stably expressing hERG; higher = less effect of the substance
# 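Note: peak tail current of the secondary pulse compared with the same well before compound.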
# Chain of human ether-à-go-go-related gene (hERG) potassium channel (Q12809 whole entry, looked up): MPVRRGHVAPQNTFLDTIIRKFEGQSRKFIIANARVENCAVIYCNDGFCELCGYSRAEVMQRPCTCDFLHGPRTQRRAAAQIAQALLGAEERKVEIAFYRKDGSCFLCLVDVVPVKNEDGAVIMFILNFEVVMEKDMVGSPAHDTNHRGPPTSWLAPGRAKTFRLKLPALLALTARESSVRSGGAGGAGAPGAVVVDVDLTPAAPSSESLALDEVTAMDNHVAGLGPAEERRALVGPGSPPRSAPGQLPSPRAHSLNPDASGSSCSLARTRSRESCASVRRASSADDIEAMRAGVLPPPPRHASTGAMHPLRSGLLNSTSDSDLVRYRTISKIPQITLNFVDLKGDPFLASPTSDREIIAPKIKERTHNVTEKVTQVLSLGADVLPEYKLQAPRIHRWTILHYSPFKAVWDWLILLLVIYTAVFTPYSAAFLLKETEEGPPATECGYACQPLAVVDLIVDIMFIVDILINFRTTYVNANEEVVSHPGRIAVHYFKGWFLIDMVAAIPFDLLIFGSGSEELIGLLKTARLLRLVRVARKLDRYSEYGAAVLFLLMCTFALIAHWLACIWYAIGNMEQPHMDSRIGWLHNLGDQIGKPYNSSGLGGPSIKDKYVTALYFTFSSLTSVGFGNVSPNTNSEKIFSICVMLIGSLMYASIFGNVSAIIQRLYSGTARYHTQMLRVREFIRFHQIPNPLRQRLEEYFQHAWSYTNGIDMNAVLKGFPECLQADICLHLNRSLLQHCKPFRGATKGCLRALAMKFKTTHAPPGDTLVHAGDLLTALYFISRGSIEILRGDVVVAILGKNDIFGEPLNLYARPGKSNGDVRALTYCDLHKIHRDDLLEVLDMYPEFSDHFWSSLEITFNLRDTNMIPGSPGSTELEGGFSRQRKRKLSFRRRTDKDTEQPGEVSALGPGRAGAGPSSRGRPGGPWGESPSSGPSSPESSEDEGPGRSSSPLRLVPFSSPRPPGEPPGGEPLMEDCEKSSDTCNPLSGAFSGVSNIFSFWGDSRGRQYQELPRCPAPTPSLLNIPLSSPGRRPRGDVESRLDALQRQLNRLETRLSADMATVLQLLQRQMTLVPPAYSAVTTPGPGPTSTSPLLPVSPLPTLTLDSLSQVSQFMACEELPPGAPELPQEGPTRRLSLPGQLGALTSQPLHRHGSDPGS
row,SMILES,"hERG current change (%, negative = inhibition) at 10uM"
1,O=C(O)C(=O)O.O=C(c1ccccc1)N1CCN(C2CCCCCC2)CC1,-28.8%
2,COC(=O)CC1SCCNC1=O (stereo not drawn),9.08%
3,COc1ccc(C(=O)COC(=O)Cc2n[nH]c(=O)c3ccccc23)c(OC)c1,16.7%
4,COc1ccccc1OCC(O)Cn1nc(C)cc1C (stereo not drawn),9.76%
5,Cc1ccnc(NC(=O)c2ccc(Cl)c(S(=O)(=O)N3CCCCC3)c2)c1,-79.1%
6,CCCN(C(=O)c1cn(-c2ccccc2)nc1-c1ccc(OC)cc1)C1CCS(=O)(=O)C1 (stereo not drawn),-22.8%
7,COc1ccccc1NS(=O)(=O)c1cc(C)ccc1C,4.55%
8,Cc1cc(C)c(C(=O)OCCNC(=O)c2cccnc2)cc1C,-17.3%
9,Cc1cc(-c2ccccc2)n2ncnc2n1,12.5%
10,CCOc1cccc(C(=O)Nc2ccc3oc(-c4cccnc4)nc3c2)c1,-9.4%
11,Cc1ccc(C(=O)Nc2ccccc2N2CCOCC2)cc1S(=O)(=O)N1CCOCC1,-55.3%
12,COc1cc(OC)c(NC(=O)CCCn2c(=O)oc3ccccc32)cc1Cl,9.61%
13,FC(F)(F)c1ccc2nnc(-c3c(Cl)cccc3Cl)n2c1,-4.48%
14,O=C(COC(=O)CNC(=O)c1ccccc1)NCCc1ccccc1,4.17%
15,O=C(Nc1ccc(C(=O)O)cc1)/C(=C\c1ccco1)NC(=O)c1ccccc1,21.2%
16,CCC(NC(=O)NCCCn1ccnc1)(C(F)(F)F)C(F)(F)F,8.18%
17,O=C(NC1CCCCC1)C(c1cccs1)N(C(=O)Cc1c[nH]c2ccccc12)c1ccc(F)cc1 (stereo not drawn),14.7%
18,COc1cc(OC)nc(Oc2cc(/C=N/O)ccc2OC)n1,0.516%
19,CC1CCN(c2nc3ccc(C(=O)O)cc3s2)CC1,22.8%
20,CCCc1ccc(OCC(O)CN2CCCC2)cc1.Cl (stereo not drawn),-27.8%
21,CN(Cc1ccccc1)S(=O)(=O)c1ccc(OCC(=O)NCc2ccncc2)cc1,-53.6%

row,SMILES,"hERG current change (%, negative = inhibition) at 10uM"
1,C=C(C)Cn1c(=O)c2c(nc3n2CCCN3Cc2ccccc2)n(C)c1=O,-17.9%
2,Cc1ccc(NC(=O)c2ccco2)cc1NC(=O)CSc1nnc(-c2cccs2)n1C,-38%
3,CCOc1cc(CN2CCN(Cc3ccc(C)o3)C(CCO)C2)ccc1OC (stereo not drawn),-3.33%
4,CCN(CC)CCNC(=O)c1ccc(NC(=O)c2c(F)cccc2Cl)cc1,-12.4%
5,O=C(Nc1ccc(C(=O)N2CCCCC2)cc1)c1ccc([N+](=O)[O-])cc1,-1.34%
6,COc1ccc(-c2cc(=NC(CC(C)C)C(=O)O)c3cc(C)ccc3o2)cc1 (stereo not drawn),-56.5%
7,c1ccc(-c2cc(-c3ccccc3)n3ncnc3n2)cc1,-49.5%
8,O=S(=O)(/N=C(/NS(=O)(=O)c1ccccc1)c1ccccc1)c1ccccc1,20%
9,COc1cccc(OC)c1C(=O)Nc1ccccc1N1CCCCC1,-17.4%
10,CCc1ccc(CN(C)CCc2ccccn2)cc1,-62.6%
11,Cc1ccc(NC(=O)C(OC(=O)c2ccc(NC(N)=O)cc2)c2ccccc2)cc1Cl (stereo not drawn),-3.17%
12,CCOc1ccc(CN2CCN(Cc3cc4c(cc3Cl)OCO4)CC2CCO)cc1 (stereo not drawn),-73.3%
13,O=C(COC(=O)/C=C/c1ccc(Cl)cc1Cl)Nc1cc(C(F)(F)F)ccc1N1CCOCC1,8.56%
14,COc1ccc(OCC(=O)Nc2ccccc2N2CCN(C)CC2)cc1,-38.6%
15,Cc1cc(CC(C)C)n(-c2nc3ccccc3c(=O)n2OCc2ccccc2)n1,-7.08%
16,Cc1nc2ccccc2n1CCc1nc2c3ccccc3nc(SCC(=O)NCc3ccco3)n2n1,-60%
17,O=C(NCc1ncc(C(F)(F)F)cc1Cl)Nc1ccccc1,3.57%
18,CCCCN(CCCNC(=O)CN1C(=O)COc2ccccc21)c1ccccc1,-26%
19,Cc1ccc2nc(C)c3c(c2c1)OC(C(C)(Cl)Br)C3 (stereo not drawn),-16.5%
20,Cc1cccc(/C=C/C(=O)c2cc(Br)ccc(=O)c2O)c1,16.7%
21,CC(C)c1ccc(C(=O)N2CCN(c3cnn(C)c(=O)c3Cl)CC2)cc1,-64.4%
